Test results: PMC10726135, “HNF4α isoforms regulate the circadian balance between carbohydrate and lipid metabolism in the liver”
Over roughly 18,000 sequences, “log2 normalized intensity” has its median near 0.39; the highest 2% begin near 6.6. The entries come from a sample that favours the highest values as a whole.

Molecular target: T1, HNF4alpha2 (COS-7 nuclear extract) (Homo sapiens, UniProt P41235 1-474)
T1 sequence: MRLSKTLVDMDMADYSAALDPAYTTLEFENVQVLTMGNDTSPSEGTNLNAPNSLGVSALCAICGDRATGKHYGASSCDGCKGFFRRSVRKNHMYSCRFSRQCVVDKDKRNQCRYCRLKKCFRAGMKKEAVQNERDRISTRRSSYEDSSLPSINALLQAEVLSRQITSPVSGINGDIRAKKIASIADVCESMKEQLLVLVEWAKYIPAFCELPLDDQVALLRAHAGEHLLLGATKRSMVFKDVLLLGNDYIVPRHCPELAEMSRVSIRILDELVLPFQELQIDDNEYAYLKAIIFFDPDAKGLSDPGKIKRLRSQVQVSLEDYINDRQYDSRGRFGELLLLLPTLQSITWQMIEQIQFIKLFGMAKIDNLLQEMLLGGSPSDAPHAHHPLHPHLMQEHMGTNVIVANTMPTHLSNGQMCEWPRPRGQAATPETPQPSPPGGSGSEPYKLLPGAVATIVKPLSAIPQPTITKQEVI
Assay: protein-binding microarray; COS-7 nuclear extract on double-stranded Agilent 4x180k PBM; binding buffer, salt, pH and temperature not given in the material; high values mean tight binding
Details: chain copies: 2; label: 3' end of strand 1 on the slide; dsDNA, one strand shown
Procedure, shortened: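 Nuclear extracts came from COS-7 cells transiently transfected by CaPO4 with a human HNF4α isoform expression vector. They were applied to a custom Agilent SurePrint G3 4x180k array of ~60-nt oligonucleotides, made double-stranded, with ~44,000 test sequences spotted in quadruplicate. Bound HNF4α was imaged at 2-µm resolution on an Agilent G2565CA scanner. Binding signal was taken as background-corrected, normalized gProcessedSignal from Agilent software.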

First: GATGGGCCAGGCAGGACAGTTTTGTGTGTTGCCTAGGGAGATTAGAGTATCGGTCGA
Second: TCAGATATCTGAATGTACCTTTGAAACCTAGCCTAGGGAGATTAGAGTATCGGTCGA
The binding signal of the first is lower: 1.11 log2 normalized intensity for the first, 2.87 log2 normalized intensity for the second.

Compared with “ATCCAGTAGAGGGCATAGCAGATAAGCATTGCCTAGGGAGATTAGAGTATCGGTCGA”, “ACTTCTTTGTGATGTGTGGATTCAGCTCACGCCTAGGGAGATTAGAGTATCGGTCGA” is higher in binding signal: -0.984 log2 normalized intensity for the first, 1.29 log2 normalized intensity for the second.

Going from “ATCTCAAATAGCTGGGTCTCACTCTGACCCGCCTAGGGAGATTAGAGTATCGGTCGA” to “ACTTCAAAGGGTGTTGTGACTACCTGGTTAGCCTAGGGAGATTAGAGTATCGGTCGA”, the binding signal falls from 3.32 log2 normalized intensity to 0.524 log2 normalized intensity.

First: AACTTCTTCCAATGAAAGGTTAACCTGCTGGCCTAGGGAGATTAGAGTATCGGTCGA
Second: TTTATCCTTTTTTGAAGGTTAAAGTCCATTGCCTAGGGAGATTAGAGTATCGGTCGA
The binding signal of the first is lower: 1.36 log2 normalized intensity for the first, 7 log2 normalized intensity for the second.

Going from “ACATTTTTATCCTTTTTTGAAGGTTAAAGTGCCTAGGGAGATTAGAGTATCGGTCGA” to “AAGGGCTGAGGTTAAAGTCCACATTCTTTAGCCTAGGGAGATTAGAGTATCGGTCGA”, the binding signal rises from 2.66 log2 normalized intensity to 5.76 log2 normalized intensity.

First: AAGCTTCACAAAGGGCTGAGGTTAAAGTCCGCCTAGGGAGATTAGAGTATCGGTCGA
Second: TCACAAAGGGCTGAGGTTAAAGTCCACATTGCCTAGGGAGATTAGAGTATCGGTCGA
The binding signal of the first is lower: 6.22 log2 normalized intensity for the first, 7.04 log2 normalized intensity for the second.

Going from “CCTTTTTTGAAGGTTAAAGTCCATTTTTGAGCCTAGGGAGATTAGAGTATCGGTCGA” to “TCCCCACTTATTACCGGTGTGACTTTGGTTGCCTAGGGAGATTAGAGTATCGGTCGA”, the binding signal falls from 6.53 log2 normalized intensity to 2.1 log2 normalized intensity.

First: CGGGAGGCAAGATAAGGGTAATCACCCCCAGCCTAGGGAGATTAGAGTATCGGTCGA
Second: CCTTACCTCCATTAACTAACCTTTGAACCAGCCTAGGGAGATTAGAGTATCGGTCGA
The binding signal of the first is lower: 2.34 log2 normalized intensity for the first, 6.78 log2 normalized intensity for the second.

Going from “GGTCCTAAGACTAACCTTTGACCATCCACGGCCTAGGGAGATTAGAGTATCGGTCGA” to “ATTAACTAACCTTTGAACCAGATGGCCCTCGCCTAGGGAGATTAGAGTATCGGTCGA”, the binding signal falls from 5.96 log2 normalized intensity to 3.62 log2 normalized intensity.

Going from “ATGTGGTCCTAAGACTAACCTTTGACCATCGCCTAGGGAGATTAGAGTATCGGTCGA” to “TTACTCATGTGGTCCTAAGACTAACCTTTGGCCTAGGGAGATTAGAGTATCGGTCGA”, the binding signal falls from 7.45 log2 normalized intensity to 3.37 log2 normalized intensity.

First: TACTCATGTGGTCCTAAGACTAACCTTTGAGCCTAGGGAGATTAGAGTATCGGTCGA
Second: CCTCCATTAACTAACCTTTGAACCAGATGGGCCTAGGGAGATTAGAGTATCGGTCGA
The binding signal of the first is higher: 6.33 log2 normalized intensity for the first, 4.77 log2 normalized intensity for the second.

Compared with “TAAGACTAACCTTTGACCATCCACGGATGCGCCTAGGGAGATTAGAGTATCGGTCGA”, “CATGTGGTCCTAAGACTAACCTTTGACCATGCCTAGGGAGATTAGAGTATCGGTCGA” is higher in binding signal: 4.62 log2 normalized intensity for the first, 7.89 log2 normalized intensity for the second.

Going from “CATGTTAATTTAAATAACAAGGATAGCGTCGCCTAGGGAGATTAGAGTATCGGTCGA” to “AAGGTCAGGATCTCAGCCGCGCGGCTTCAGGCCTAGGGAGATTAGAGTATCGGTCGA”, the binding signal falls from -0.878 log2 normalized intensity to -0.906 log2 normalized intensity.

Compared with “CAGTGGGGGGGGGGGGGGGGGTGTGTCTGTGCCTAGGGAGATTAGAGTATCGGTCGA”, “CTGGCAAAGCCATGAAGCAATTCTGAGCCCGCCTAGGGAGATTAGAGTATCGGTCGA” is lower in binding signal: 1.34 log2 normalized intensity for the first, -0.972 log2 normalized intensity for the second.

First: GACTTTGGTTGGATTTCTTGGCTTCTCTTGGCCTAGGGAGATTAGAGTATCGGTCGA
Second: ATCAAGGATTTTTTCTTGGACTTTGGTCATGCCTAGGGAGATTAGAGTATCGGTCGA
The binding signal of the first is lower: 1.04 log2 normalized intensity for the first, 8.1 log2 normalized intensity for the second.

Compared with “TCCAGATCAAGGATTTTTTCTTGGACTTTGGCCTAGGGAGATTAGAGTATCGGTCGA”, “TTTTCTTGGACTTTGGTCATCCTTTACTTTGCCTAGGGAGATTAGAGTATCGGTCGA” is higher in binding signal: 5.42 log2 normalized intensity for the first, 6.04 log2 normalized intensity for the second.

Compared with “TTGGACTTTGGTCATCCTTTACTTTCCCAAGCCTAGGGAGATTAGAGTATCGGTCGA”, “GGATTTTTTCTTGGACTTTGGTCATCCTTTGCCTAGGGAGATTAGAGTATCGGTCGA” is higher in binding signal: 5.18 log2 normalized intensity for the first, 6.83 log2 normalized intensity for the second.

First: TCCAAAAGGGCAGCAGTAACCCCCCAGGAGGCCTAGGGAGATTAGAGTATCGGTCGA
Second: GGTTGCCCTAGTGACTCTAGGAACCTTTCTGCCTAGGGAGATTAGAGTATCGGTCGA
The binding signal of the first is higher: 3.7 log2 normalized intensity for the first, -0.0376 log2 normalized intensity for the second.

First: GGGTCATGGAGCTGGAGGGCAAAGGTCAGAGCCTAGGGAGATTAGAGTATCGGTCGA
Second: AGAGCAATCATGGGCCCACAGATGATCAAAGCCTAGGGAGATTAGAGTATCGGTCGA
The binding signal of the first is higher: 7.97 log2 normalized intensity for the first, -0.805 log2 normalized intensity for the second.

Compared with “AAAGGGCAAAGGTCAGCTCATTCCCTAGGGGCCTAGGGAGATTAGAGTATCGGTCGA”, “GCAAAGGTCAGCTCATTCCCTAGGGCTCGGGCCTAGGGAGATTAGAGTATCGGTCGA” is lower in binding signal: 6.27 log2 normalized intensity for the first, -0.876 log2 normalized intensity for the second.

First: GTGGGTGCCAAACAAAAAGGGCAAAGGTCAGCCTAGGGAGATTAGAGTATCGGTCGA
Second: GAGAGAGAGAGAGGTGGGCAAAGGTCTCAAGCCTAGGGAGATTAGAGTATCGGTCGA
The binding signal of the first is higher: 8.12 log2 normalized intensity for the first, 2.55 log2 normalized intensity for the second.
